Measurements reported in PubChem BioAssay AID2778 (National Center for Advancing Translational Sciences (NCATS), 2010).
Inconclusive results are not listed. Calls of active or inactive are those of the source. The call rests on the fitted dose curve; in most records, active means well fitted inhibition curve with a large enough effect; inconclusive means small, poorly fitted or top-dose-only effect, or effect the other way; inactive means flat fitted curve, though single readings scatter. Positions of bridges follow the written chain, without caps; N, C: chain ends. Non-standard residues stand in square brackets, D forms with d. Residues, ends and D or L forms follow the SMILES beside them. *: point of attachment. Octanoyl(6-Me) = CCC(C)CCCCC(=O)*; Dab = NCC[CH](N)C(=O)O

The molecules below were run against Menin (Homo sapiens) (UniProt O00255) (assay: Confirmation of Inhibitors Targeting the Menin-MLL Interaction in MLL Related Leukemias: Confirmation in an HTRF (commercial TR-FRET) Assay using His-tagged menin and biotin-labeled MLL peptide). Conditions: His-menin / biotin-MLL peptide binding; series mostly up to 126 µM; activity change, negative = inhibition: at the top concentration.
From the text: qHTS Assay for Inhibitors Targeting the Menin-MLL Interaction in MLL Related Leukemias
NIH Chemical Genomics Center [NCGC]
NIH Molecular Libraries Probe Centers Network [MLPCN]
Assay Submitter (PI): Jolanta Grembecka, Tomasz Cierpicki, University of Virginia
Translocations of the MLL (Mixed Lineage Leukemia) gene are frequently found in human leukemias affecting both children and adults. Fusion of MLL to one of more than 60 genes results in generation of oncogenic proteins upregulating Hox genes, which are vital to blood cell development. Patients harboring fusion of the MLL gene suffer from aggressive leukemias and respond poorly to available therapies. All of the oncogenic fusion proteins have a preserved N-terminal fragment of MLL that has been identified to interact with menin. It has been recently discovered that association with menin is critical to the leukemogenic activity of the MLL fusion oncoproteins. Selective targeting of the menin-MLL interaction could provide an attractive therapeutic approach to develop novel drugs for MLL-related leukemias. Small molecules blocking the menin-MLL interaction should reverse the oncogenic potential of MLL fusion proteins.
We have developed and optimized a fluorescence polarization-based assay for the identification of Menin-MLL inhibitors. The assay was run employing two different MLL-derived peptides. The present assay uses a 12 amino acid peptide labeled with fluorescein at its N-terminus. This peptide consists of the menin high affinity binding motif from MLL and is potently bound by menin. Another peptide with a mutated sequence, labeled with Texas Red, was used in parallel as a less stringent screen for inhibitors.
The present assay uses an alternate technology to confirm hits from the primary screen - homogeneous time resolved fluorescence (HTRF).
The Menin protein, the MLL-wild type (w.t.) derived peptide (N-terminal 12 amino acids), the MLL-derived peptide labeled with Texas Red and the MLL-w.t. peptide labeled with Fluorescein were kindly supplied by laboratory of Dr. Jolanta Grembecka, University of Virginia. All protein and peptide solutions were stored in single use aliquots at -80C. The Eu3+ Cyrptate-conjugated mouse monoclonal antibody anti-6 Histidine (Eu3+-AB) and the Streptavidin-XL665 conjugate (XL665) were purchased from Cisbio International (Bedford, MA). All antibody and XL665 conjugate solution stocks were stored in single use aliquots at -20C. The Buffer components for all assays were purchased from Sigma-Aldrich (St. Louis, MO) and Invitrogen (Carlsbad, CA).
1. HTRF reaction buffer: 50 mM Tris-HCl pH 7.5, 50 mM NaCl, 1mM DTT.
Before use, 0.05% BSA is added.
2. His6-Menin protein, MLL-w.t. labeled with biotin.
Stored in singe use aliquots at -80C.
3. MLL-w.t. unlabeled peptide as positive control: 10 uM final in HTRF buffer.
1. Prepare His6-Menin at 200 nM, MLL-w.t.-biotin at 80 nM in HTRF buffer.
2. Prepare His6-Menin at 200 nM, MLL-w.t.-biotin at 80 nM and 10 uM MLL-w.t. unlabeled mixture in HTRF buffer.
3. Dispense 10 ul per well of reagent in step 1 in columns 2, 4-24 in a black 384 well plate, dispense 10 ul per well of reagents from steps 2 in column 1. Incubate plate at ambient for 15 minutes.
4. Transfer 1 uL per well of compound to plate and incubate at ambient for 1 hr.
5. Dispense 10uL of the donor (6His-Cryptate, 3.5 nM final conc.) and acceptor (SA_XL, 10nM final conc.) complex in the HTRF buffer with 0.01% BSA. Incubate for 1h.
On the % scale 0 is the no-effect control and ±100 the full control effect; potency means the concentration at half of the fitted maximal effect.

Sequence of Menin (Homo sapiens) (O00255 whole entry, looked up): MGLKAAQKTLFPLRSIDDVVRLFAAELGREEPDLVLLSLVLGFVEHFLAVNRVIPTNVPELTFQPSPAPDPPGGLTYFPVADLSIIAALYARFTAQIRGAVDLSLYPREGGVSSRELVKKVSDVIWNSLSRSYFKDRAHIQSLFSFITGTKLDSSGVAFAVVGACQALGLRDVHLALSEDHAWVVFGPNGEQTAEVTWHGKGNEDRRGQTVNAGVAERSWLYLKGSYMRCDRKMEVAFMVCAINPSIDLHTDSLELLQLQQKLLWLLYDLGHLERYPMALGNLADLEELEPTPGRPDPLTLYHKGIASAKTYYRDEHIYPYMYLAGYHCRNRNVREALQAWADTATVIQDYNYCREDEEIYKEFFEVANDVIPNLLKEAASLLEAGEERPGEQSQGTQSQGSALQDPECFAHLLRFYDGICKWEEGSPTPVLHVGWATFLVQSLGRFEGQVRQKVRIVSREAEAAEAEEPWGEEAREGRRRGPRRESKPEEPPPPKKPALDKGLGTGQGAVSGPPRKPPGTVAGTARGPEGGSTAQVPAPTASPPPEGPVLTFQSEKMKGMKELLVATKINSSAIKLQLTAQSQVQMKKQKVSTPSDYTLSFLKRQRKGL

Activity change, negative = inhibition, inactive:
COC(=O)C1[C@H]2SC(C)(C)C(C(=O)OC)N2C(=O)N1Cc1nc2ccccc2s1 (stereo not given in full) 5.96%
COc1ccc2[nH]c(=O)c(CN(Cc3cccs3)C(=S)Nc3cccc(C)c3)cc2c1 -20%
O=C(Nc1ccc2c(c1)OCO2)c1ccccc1 0.989%
COc1ccc(CNC(=O)C(c2ccc(O)cc2)N(Cc2ccco2)C(=O)c2snc(C(N)=O)c2N)cc1 (stereo not given) -9.89%
COc1cccc(C(=O)/C=C/Nc2ccc(S(=O)(=O)Nc3ccc(C(C)=O)cc3)cc2)c1 -17.8% [at 383 µM]
O=C(CSc1nc(O)cc(=O)n1-c1ccccc1)c1ccc(Br)cc1 -24.8%
Cc1ccccc1CN1CCN(C(C)C(=O)NCc2ccccc2)CC1 (stereo not given) -4.31%
CCc1ccccc1NC(=O)COc1cccc(-n2cnnn2)c1 2.78% [at 383 µM]
O=C(Cn1nc(-c2ccccc2)ccc1=O)N1CCCCC1 3.9% [at 383 µM]
O=C1C(Cl)=C(NC(=O)c2ccccc2)C(=O)C(Cl)=C1NC(=O)c1ccccc1 -2.38% [at 383 µM]
CCCN(CCC)CCCNC(=S)Nc1ccc2nc(N3CCCC3)cc(C)c2c1 13.3%
O=S(=O)(NCCc1c[nH]c2ccccc12)c1ccccc1 1.89% [at 383 µM]
COc1cc(OC)cc(C(=O)N/N=C/c2ccc(OC)c(COc3ccc4ccccc4c3)c2)c1 -18.7%
Cc1ccc(NC(=O)C(C)N2C(=O)c3ccccc3C2=O)c(C)c1 (stereo not given) 6.35%
O=C(CSc1nnc(-c2c[nH]c3ccccc23)o1)c1ccc(-c2ccccc2)cc1 -14.1%
CC(=O)c1c(O)cc(O)cc1CC(=O)O 2.69%
COc1cccc(-c2nn(-c3ccccc3)cc2/C=C\C(=O)c2cccs2)c1 3.61%
COC(=O)c1cc(CNC(=O)CCCSc2ccccc2)ccc1OC 3.68%
CCCN(CCC)CCCNC(=O)c1cc2c(=O)[nH]c3ccccc3c2s1 5.66%
COc1ccc(Cn2nnnc2C(c2ccccc2)N2CCN(C3CCCC3)CC2)cc1 (stereo not given) 2.29%
C[N+]1(CCNC(=O)/C=N/O)CCCCC1 1.09%
CCOC(=O)C1CCN(CC(O)COCc2ccccc2)CC1 (stereo not given) -0.832% [at 383 µM]
COc1cc(SC)ccc1C(=O)Nc1cccc(C2OCCCO2)c1 -11.9% [at 383 µM]
O=C(CC(=O)c1ccccc1)Nc1cc(C(F)(F)F)ccc1Cl -2.84%
CCOc1ccc(C2Nc3ccc4ccccc4c3-c3c2c(=O)oc2ccccc32)cc1 (stereo not given) -28.1%
CCC(C)CCCCC(=O)NC(CCN)C(=O)NC(C(=O)NC(CCN)C(=O)NC1CCNC(=O)C(C(C)O)NC(=O)C(CCN)NC(=O)C(CCN)NC(=O)C(CC(C)C)NC(=O)C(Cc2ccccc2)NC(=O)C(CCN)NC1=O)C(C)O (stereo not given) ({Octanoyl(6-Me)}-[Dab]T[Dab][Dab][Dab]FL[Dab][Dab]T; lactam 4-C; configuration not given here) -21.9%
CCOc1ccc(-c2nn(-c3ccccc3)cc2/C=C2\SC(N)=NC2=O)cc1C -18.9% [at 383 µM]
CCCn1c(=O)c(C(=O)Nc2ccccc2C(=O)OCC)c(O)c2ccccc21 2.41% [at 383 µM]
Cc1ccc(C(C[N+](=O)[O-])c2c(C)[nH]n(-c3ccccc3)c2=O)cc1 (stereo not given) -6.55%
CCCCn1c(SCC(=O)NCc2ccc(OC)c(C(=O)O)c2)nc2cc(S(N)(=O)=O)ccc21 -4.84% [at 383 µM]
O=S(=O)(c1ccc(-c2csc(Nc3ccc(Br)cc3)n2)cc1)N1CCCC1 -9% [at 383 µM]
CC(=O)O[C@H]1CSC[C@H]1NC(=O)c1ccccc1 5.21%
O=c1[nH]nc(Cc2ccc(-c3ccc(Cl)cc3)o2)c2ccccc12 -18.4%
Cc1cnc(CNc2ccnc(-c3ccoc3)n2)cn1 -2.59% [at 383 µM]
O=c1cc(O)c2ccccc2n1Cc1ccccc1F 0.617%
CC(c1ccncn1)N(C)Cc1nc(-c2ccc(C(F)(F)F)cc2)no1 (stereo not given) 7.72%
CN(C)/C=C(/C(=O)c1ccc(Cl)cc1)S(=O)(=O)c1ccc(Cl)cc1 1.54% [at 383 µM]
CCN1C(=O)[C@@H]2C(C(=O)c3cnccn3)=NN[C@@H]2C1=O 6.13%

Potency, active:
CCc1cc2c(N3CCN(C(=O)c4ccco4)CC3)ncnc2s1 100 µM
CN(C)[C@H]1C(=O)C(C(=O)NCN2CCCC2)=C(O)[C@]2(O)C(=O)C3=C(O)c4c(O)cccc4[C@](C)(O)[C@H]3C[C@H]12 70.7 µM
